Results taken from PubChem BioAssay (Tox21).
Inconclusive results are not listed. Activity calls are given as the source filed them. Unless noted, the call rests on the fitted dose curve; in most records, active means well fitted curve in the direction sought with a large enough effect in the repeat runs; inconclusive means weak or mixed curves; inactive means no such curve, though single readings can be large; an effect the other way counts as inactive or inconclusive.

Tests used:
[1] = qHTS RealTime-Glo MT Cell Viability Assay in HEK293 cells - 24 hour (AID 1224886); further: nearly all actives have a fitted effect of over 50% in size; further: potency means the concentration at half of the fitted maximal effect; on activity change, negative = cytotoxicity: top concentration of the series differs between compounds
Procedure, shortened: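 Luminescence generated by NanoLuc from substrate produced by living HEK293 cells served as the viability signal. Each value reflects the reading at its stated time point during continuous 40 h compound exposure at 37 C.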

[2] = qHTS RealTime-Glo MT Cell Viability Assay in HEK293 cells - 8 hour (AID 1224887); further: nearly all actives have a fitted effect of over 50% in size; further: potency means the concentration at half of the fitted maximal effect; on activity change, negative = cytotoxicity: top concentration of the series differs between compounds
Procedure, shortened: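 HEK293 + NanoLuc + prosubstrate, 600 cells/well; 5 h, 37 C/5% CO2; compound 23 nL in DMSO by pintool; 37 C; luminescence read at 0, 8, 16, 24, 32 and 40 h time points.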

[3] = A CellTox Green Cytotoxicity Assay to monitor cytotoxicity in HEK293 cells - 16 hour (AID 1224888); further: nearly all actives have a fitted effect of over 35% in size; further: potency means the concentration at half of the fitted maximal effect
Procedure, shortened: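 Tox21 screen in HEK293: membrane-impermeant cyanine dye fluoresces on binding dead-cell DNA; compound pinned 5 h post-seeding, plates held at 37 C, signal read repeatedly through 40 h.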

[4] = A CellTox Green Cytotoxicity Assay to monitor cytotoxicity in HepG2 cells - 8 hour (AID 1224890); further: nearly all actives have a fitted effect of over 45% in size; further: potency means the concentration at half of the fitted maximal effect
Procedure, shortened: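 Measurements at 0, 8, 16, 24, 32 and 40 h of treatment captured CellTox Green fluorescence in HepG2 cells that had been co-plated with reagent and preincubated 5 h at 37 C/5% CO2.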

[5] = qHTS assay to identify small molecule antagonists of the estrogen receptor alpha (ER-alpha) signaling pathway using the BG1 cell line in the presence of 0.1 nM 17-beta-estradiol - cell viability counter screen (AID 1259241); further: nearly all actives have a fitted effect of over 40% in size; further: potency means the concentration at half of the fitted maximal effect
Procedure, shortened: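 VM7Luc4E2 cells (endogenous full-length ER-alpha, 4xERE-luciferase), cultured 5 days in charcoal-stripped serum, exposed to compounds with 0.1 nM 17beta-estradiol (final) for 22 hr at 37C. Viability read in same wells as live-cell protease fluorescence after 30 min.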

[6] = molecular target: Androgen receptor (Homo sapiens) (UniProt P10275); assay: qHTS assay to identify small molecule antagonists of the androgen receptor (AR) signaling pathway using the MDA cell line in the presence of 0.5 nM R1881 (AID 1259243); further: nearly all actives have a fitted effect of over 50% in size; further: potency means the concentration at half of the fitted maximal effect
Procedure, shortened: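 With R1881 held at 0.5 nM (final), compound effects on MMTV-luciferase expression in MDA-kb2 cells were scored by luminescence after a 16 hr, 37C incubation.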

[7] = molecular target: Estrogen receptor (Homo sapiens) (UniProt P03372); assay: qHTS assay to identify small molecule antagonists of the estrogen receptor alpha (ER-alpha) signaling pathway using the BG1 cell line in the presence of 0.1 nM 17-beta-estradiol (AID 1259244); further: nearly all actives have a fitted effect of over 50% in size; further: potency means the concentration at half of the fitted maximal effect
Procedure, shortened: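 Compounds were tested against 0.1 nM (final) 17beta-estradiol in VM7Luc4E2 cells, which express full-length ER-alpha and an ERE-luciferase reporter; luminescence was recorded following 22 h exposure.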

[8] = qHTS assay to identify small molecule HDAC inhibitors (AID 1259364); further: potency means the concentration at half of the fitted maximal effect;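 further: wild-type HCT-116 cells with endogenous class I/II HDAC activity; nearly all actives have a fitted effect of over 45% in size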
Procedure, shortened: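 Screening used wild-type human colon HCT-116 cells incubated overnight, dosed with compounds for 2 hours, and assayed with a homogeneous luminogenic HDAC I/II reagent for 30 minutes at room temperature.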

[9] = qHTS assay to identify small molecule HDAC inhibitors - cell viability counter screen (AID 1259365); further: nearly all actives have a fitted effect of over 50% in size; further: potency means the concentration at half of the fitted maximal effect; on activity change, negative = cytotoxicity: series mostly up to about 92 µM
Procedure, shortened: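 Wild-type HCT-116 cells, 1,500/well, cultured overnight, then compound-treated 2 h at 37 C. Viability measured as ATP luminescence with CellTiter-Glo after 30 min at room temperature.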

[10] = qHTS assay to identify small molecule agonists of the sonic hedgehog signaling (Shh) pathway - cell viability counter screen (AID 1259366); further: nearly all actives have a fitted effect of over 50% in size; further: potency means the concentration at half of the fitted maximal effect
Procedure, shortened: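 NIH/3T3-derived Gli1-Luc reporter cells, 2,000 per well, received compound after 4 h and were treated about 23 h at 37C. Viability measured in the same wells by CellTiter-Fluor fluorescence after 1 h.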

[11] = qHTS assay to identify small molecule antagonists of the sonic hedgehog signaling (Shh) pathway (AID 1259369; calls by dose curve; further: nearly all actives have a fitted effect of over 45% in size; further: potency means the concentration at half of the fitted maximal effect)
Procedure, shortened: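 NIH/3T3 stable Gli1-Luc clone, 2,000 cells/well, 4hr settle; cpd + conditioned medium 24hr; Luc reagent 30min RT; luminescence.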

[12] = molecular target: Estrogen receptor beta (Homo sapiens) (UniProt Q92731); assay: qHTS assay to identify small molecule agonists of the estrogen receptor beta (ER-beta) signaling pathway (AID 1259377; active means well fitted activation curve with a large enough effect in the signal ratio in the repeat runs, not every such curve was filed as active; the % refers to the signal ratio)
Procedure, shortened: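 ER-beta-UAS-bla HEK293T cells in medium with 2% charcoal-stripped FBS were exposed to compounds for 16 h at 37C. Beta-lactamase reporter activity was read as fluorescence after 2 h with LiveBLAzer B/G FRET substrate at room temperature.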

[13] = qHTS assay to identify small molecule antagonists of the androgen receptor (AR) signaling pathway using the MDA cell line in the presence of 0.5 nM R1881 - cell viability counter screen (AID 1259242); further: nearly all actives have a fitted effect of over 45% in size; further: potency means the concentration at half of the fitted maximal effect
Procedure, shortened: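 Concentration-response screen of compounds for toxicity in MDA-kb2 reporter cells: 16 hr at 37C with 0.5 nM R1881, endpoint live-cell protease fluorescence measured in the reporter wells.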

[14] = qHTS assay to identify small molecule antagonists of the sonic hedgehog signaling (Shh) pathway - cell viability counter screen (AID 1259367); further: nearly all actives have a fitted effect of over 55% in size; further: potency means the concentration at half of the fitted maximal effect
Procedure, shortened: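 CellTiter-Fluor signal in conditioned medium-stimulated 3T3 Gli1-Luc cells, 23 hr compound exposure, 37C.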

[15] = qHTS assay to identify small molecule agonists of the sonic hedgehog signaling (Shh) pathway (AID 1259368; calls by dose curve;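 further: NIH/3T3-derived 3T3Gli1-Luc cells carrying a stable Gli1-driven firefly luciferase reporter; series mostly up to about 92 µM; nearly all actives have a fitted effect of over 15% in size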)
Procedure, shortened: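 Hedgehog pathway agonism scored by increased firefly luciferase luminescence in 3T3Gli1-Luc cells treated 24 hr at 37 C; detection used a 30 min room-temperature reagent incubation.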

[16] = qHTS assay to identify small molecule agonists of the androgen receptor (AR) signaling pathway in the presence of an antagonist - cell viability counter screen (AID 1259379); further: nearly all actives have a fitted effect of over 25% in size; further: potency means the concentration at half of the fitted maximal effect;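 on activity change, negative = cytotoxicity: MDA-kb2 human breast cancer cells carrying an MMTV luciferase reporter; series mostly up to about 92 µM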
Procedure, shortened: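 MDA-kb2 viability measured by CellTiter-Fluor fluorescence in the same wells as the luciferase signal; nilutamide 3.0uM final; 15-point compound titration; 16 hr at 37C.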

[17] = molecular target: Estrogen receptor beta (Homo sapiens) (UniProt Q92731); assay: qHTS assay to identify small molecule antagonists of the estrogen receptor beta (ER-beta) signaling pathway (AID 1259378; active means well fitted inhibition curve with a large enough effect in the signal ratio in the repeat runs, not every such curve was filed as active; the % refers to the signal ratio; further: potency means the concentration at half of the fitted maximal effect)
Procedure, shortened: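 Antagonist mode: compounds added to beta-lactamase reporter HEK293T ER-beta-UAS cells stimulated with E2 (1nM final), 16 hr at 37C. LiveBLAzer B/G FRET substrate, 2 hours room temperature, fluorescence read-out.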

[18] = qHTS assay to identify small molecule agonists of the estrogen receptor beta (ER-beta) signaling pathway - cell viability counter screen (AID 1259380); further: nearly all actives have a fitted effect of over 30% in size; further: potency means the concentration at half of the fitted maximal effect
Procedure, shortened: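 Measured: luminescence from CellTiter-Glo after 30 min at room temperature, added to wells already read for the LiveBLAzer FRET reporter (2 hr substrate); ER-beta-UAS-bla HEK293T cells had 16 hr compound treatment at 37C, 5% CO2.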

[19] = qHTS RealTime-Glo MT Cell Viability Assay in HepG2 cells - 0 hour (AID 1224889); further: nearly all actives have a fitted effect of over 50% in size; further: potency means the concentration at half of the fitted maximal effect
Procedure, shortened: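 Tox21 10K library screened in qHTS format on HepG2 cells carrying RealTime-Glo reagents. Compounds were added after a 5 h preincubation, and the luminescent signal from continuous culture was measured repeatedly during 40 h treatment.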

[20] = qHTS assay to identify small molecule phospholipidosis (PLD) inducers (AID 1259344; active means well fitted curve in the direction sought with a large enough effect; an effect the other way counts as inactive or inconclusive)
Procedure, shortened: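 Accumulated phospholipid, stained red by LipidTOX during 24 h compound treatment of HepG2 cells at 37 C, is quantified from images as pit number and intensity, normalised per cell using Hoechst-stained nuclei.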
On the % scale 0 is the no-effect control and ±100 the full control effect.

Sequence of Estrogen receptor (Homo sapiens) (P03372 whole entry, looked up): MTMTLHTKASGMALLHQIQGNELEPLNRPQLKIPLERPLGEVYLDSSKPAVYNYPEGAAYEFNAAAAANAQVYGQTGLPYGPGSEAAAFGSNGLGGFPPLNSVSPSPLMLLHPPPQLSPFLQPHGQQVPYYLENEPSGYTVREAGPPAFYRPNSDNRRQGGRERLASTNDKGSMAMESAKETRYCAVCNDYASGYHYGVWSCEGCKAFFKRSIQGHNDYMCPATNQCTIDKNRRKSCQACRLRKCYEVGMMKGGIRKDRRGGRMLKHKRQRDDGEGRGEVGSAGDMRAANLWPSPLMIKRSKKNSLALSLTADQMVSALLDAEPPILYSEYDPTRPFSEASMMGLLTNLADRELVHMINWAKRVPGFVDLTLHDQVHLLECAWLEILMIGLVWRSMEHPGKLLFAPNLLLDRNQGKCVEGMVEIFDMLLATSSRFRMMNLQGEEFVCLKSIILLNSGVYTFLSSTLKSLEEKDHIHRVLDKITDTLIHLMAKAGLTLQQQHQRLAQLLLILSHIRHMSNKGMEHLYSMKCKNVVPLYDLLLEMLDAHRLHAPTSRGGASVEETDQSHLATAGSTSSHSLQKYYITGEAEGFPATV
Sequence of Androgen receptor (Homo sapiens) (P10275 whole entry, looked up): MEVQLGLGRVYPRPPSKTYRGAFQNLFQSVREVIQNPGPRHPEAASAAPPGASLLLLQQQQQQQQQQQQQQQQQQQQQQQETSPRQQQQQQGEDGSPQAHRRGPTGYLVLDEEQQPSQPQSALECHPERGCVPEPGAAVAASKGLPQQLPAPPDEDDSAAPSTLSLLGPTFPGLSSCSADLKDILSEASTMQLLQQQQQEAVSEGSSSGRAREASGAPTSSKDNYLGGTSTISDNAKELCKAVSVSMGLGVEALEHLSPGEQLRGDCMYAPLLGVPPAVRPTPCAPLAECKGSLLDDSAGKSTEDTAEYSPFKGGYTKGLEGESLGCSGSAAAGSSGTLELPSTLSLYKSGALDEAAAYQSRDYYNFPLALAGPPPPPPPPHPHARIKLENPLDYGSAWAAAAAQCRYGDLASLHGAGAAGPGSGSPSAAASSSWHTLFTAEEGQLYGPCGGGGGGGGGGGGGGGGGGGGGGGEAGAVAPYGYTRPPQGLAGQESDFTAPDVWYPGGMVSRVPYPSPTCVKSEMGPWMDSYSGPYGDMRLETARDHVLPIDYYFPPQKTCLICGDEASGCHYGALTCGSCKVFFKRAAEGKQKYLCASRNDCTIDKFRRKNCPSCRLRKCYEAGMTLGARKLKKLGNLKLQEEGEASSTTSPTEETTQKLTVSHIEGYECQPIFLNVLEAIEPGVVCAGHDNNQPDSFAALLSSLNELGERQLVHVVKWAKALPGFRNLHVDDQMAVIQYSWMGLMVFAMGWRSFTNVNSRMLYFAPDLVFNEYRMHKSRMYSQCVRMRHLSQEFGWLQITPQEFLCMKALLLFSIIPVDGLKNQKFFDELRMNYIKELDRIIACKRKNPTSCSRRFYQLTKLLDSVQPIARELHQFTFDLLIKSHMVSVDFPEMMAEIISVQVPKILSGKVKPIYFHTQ
Sequence of Estrogen receptor beta (Homo sapiens) (Q92731 whole entry, looked up): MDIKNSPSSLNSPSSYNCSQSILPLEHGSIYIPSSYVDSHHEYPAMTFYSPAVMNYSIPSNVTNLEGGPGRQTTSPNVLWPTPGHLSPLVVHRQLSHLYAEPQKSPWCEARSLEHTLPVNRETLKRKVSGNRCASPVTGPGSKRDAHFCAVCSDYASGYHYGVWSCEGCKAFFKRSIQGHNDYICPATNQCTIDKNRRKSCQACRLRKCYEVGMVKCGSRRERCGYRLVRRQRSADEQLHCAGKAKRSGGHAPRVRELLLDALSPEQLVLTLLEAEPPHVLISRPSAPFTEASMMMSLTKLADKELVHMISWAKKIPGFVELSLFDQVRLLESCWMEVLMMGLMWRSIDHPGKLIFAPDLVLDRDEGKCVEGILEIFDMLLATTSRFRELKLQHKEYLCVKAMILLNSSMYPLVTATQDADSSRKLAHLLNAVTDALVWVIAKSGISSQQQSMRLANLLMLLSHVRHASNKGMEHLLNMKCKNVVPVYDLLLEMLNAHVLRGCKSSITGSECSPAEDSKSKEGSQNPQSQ

CC(=O)Nc1ccc(N=Nc2cc(C)ccc2O)cc1
active: Potency [8] 2.73 µM | Potency [11] 15.4 µM
inactive: Potency [1] | Potency [2] | Potency [3] | Potency [4] | Potency [5] | Potency [6] | Potency [7] | Potency [9] | Potency [10] | outcome [12]

C=C[Si](C)(C)Cl
inactive: activity change, negative = cytotoxicity [1] -3.65% [at 6.97 µM] | activity change, negative = cytotoxicity [2] -4.42% [at 6.97 µM] | activity change [3] -2.03% [at 6.97 µM, stronger effect = higher value] | cytotoxicity increase [4] -7.78% [at 6.97 µM] | activity change, negative = cytotoxicity [5] -11.6% [at 8.39 µM] | viability change, negative = cytotoxic [13] 0.0065% [at 8.39 µM] | activity change, negative = cytotoxicity [9] -0.871% [at 8.39 µM] | viability change, negative = cytotoxic [10] 9.73% [at 8.39 µM] | viability change, negative = cytotoxic [14] -1.01% [at 8.39 µM] | activity change [15] 1.18% [at 8.39 µM, stronger effect = higher value] | activity change, negative = cytotoxicity [16] -1.9% [at 8.39 µM]

Oc1ccc2c(c1)CCC2
inactive: Potency [1] | Potency [2] | Potency [3] | Potency [4] | Potency [5] | Potency [13] | Potency [7] | Potency [9] | Potency [10] | Potency [14] | Potency [15] | Potency [17] | Potency [16] | Potency [18]

NCc1ccco1
inactive: Potency [1] | Potency [2] | Potency [4] | Potency [5] | Potency [13] | Potency [9] | Potency [10] | Potency [14] | Potency [15] | Potency [11] | outcome [12] | Potency [17] | Potency [16] | Potency [18]

Cc1ccc(N=Nc2c(O)ccc3ccccc23)c(C)c1
inactive: Potency [1] | Potency [3] | Potency [19] | Potency [4] | Potency [6] | Potency [7] | Potency [8] | Potency [15] | Potency [11] | Potency [18]
active: Potency [16] 13.3 µM

Nc1ccc(F)c([N+](=O)[O-])c1
inactive: Potency [2] | Potency [3] | Potency [19] | Potency [4] | Potency [5] | Potency [13] | Potency [7] | Potency [8] | Potency [9] | Potency [10] | Potency [14] | Potency [15] | Potency [11] | outcome [12] | Potency [17] | Potency [16] | Potency [18]

O=C1OC(=O)c2cc(-c3ccc4c(c3)C(=O)OC4=O)ccc21
inactive: Potency [1] | Potency [2] | Potency [3] | Potency [4] | Potency [5] | Potency [13] | Potency [7] | Potency [9] | Potency [15] | outcome [12] | Potency [16] | Potency [18]
active: Potency [11] 17.2 µM

CN(C[C@@H](CC[N+]12CCC(C3CCCCC3)(CC1)CC2)c1ccc(Cl)c(Cl)c1)C(=O)c1cc(C(F)(F)F)cc(C(F)(F)F)c1
inactive: Potency [8] | Potency [14] | Potency [15] | Potency [11]
active: Potency [1] 3.09 µM | Potency [2] 3.47 µM | Potency [3] 24.5 µM | Potency [4] 38.9 µM | Potency [5] 54.5 µM | Potency [9] 12.2 µM | Potency [16] 68.6 µM | Potency [18] 30.6 µM

Cc1cc(F)ccc1-c1cc(N2CC[C@@H](O)[C@H]2CO)ncc1N(C)C(=O)C(C)(C)c1cc(C(F)(F)F)cc(C(F)(F)F)c1
active: Potency [1] 17.1 µM | Potency [2] 34.1 µM | Potency [19] 1.71 µM | Potency [10] 42.6 µM | Potency [17] 19 µM | Potency [16] 53.6 µM
inactive: Potency [5] | Potency [13] | Potency [9] | Potency [15]

CCn1c2ccccc2c2ccccc21
inactive: Potency [1] | Potency [3] | Potency [4] | Potency [5] | Potency [13] | Potency [7] | Potency [9] | Potency [10] | Potency [14] | Potency [15] | Potency [11] | Potency [16] | Potency [18]

C[C@H]1O[C@@H](O[C@H]2CC[C@@]3(C)[C@H](CC[C@@H]4[C@@H]3C[C@@H](O)[C@]3(C)[C@@H](C5=CC(=O)OC5)CC[C@]43O)C2)C[C@H](O)[C@@H]1O[C@H]1C[C@H](O)[C@H](O[C@H]2C[C@H](O)[C@H](O[C@@H]3O[C@H](CO)[C@@H](O)[C@H](O)[C@H]3O)[C@@H](C)O2)[C@@H](C)O1
active: Potency [18] 0.168 µM
inactive: Potency [2] | Potency [3] | Potency [19] | Potency [4] | Potency [5] | Potency [13] | Potency [7] | Potency [8] | Potency [9] | Potency [10] | Potency [14] | Potency [15] | Potency [11]

N#Cc1nc(Cl)c(Cl)c(Cl)c1Cl
active: Potency [1] 1.95 µM | Potency [13] 54.5 µM | Potency [6] 4.86 µM | Potency [10] 5.45 µM | Potency [14] 10.9 µM | Potency [16] 24.3 µM | Potency [18] 15.4 µM
inactive: Potency [19] | Potency [4] | Potency [15]

CCOC(=O)OC(=O)OCC
inactive: Potency [2] | Potency [3] | Potency [19] | Potency [4] | Potency [5] | Potency [13] | Potency [6] | Potency [7] | Potency [9] | Potency [10] | Potency [14] | Potency [15] | Potency [11] | Potency [17] | Potency [16] | Potency [18]

c1ccc(C[P+](c2ccccc2)(c2ccccc2)c2ccccc2)cc1
inactive: Potency [3] | Potency [4] | Potency [8] | Potency [9] | Potency [15]
active: Potency [1] 1.74 µM | Potency [13] 10.9 µM | Potency [7] 1.22 µM | Potency [11] 5.45 µM | Potency [16] 2.73 µM

CCCCCCCCOC(=O)c1cc(O)c(O)c(O)c1
active: Potency [1] 11 µM | Potency [2] 5.49 µM | Potency [7] 24.3 µM | Potency [10] 24.3 µM | Potency [11] 2.17 µM | Potency [17] 15.4 µM | Potency [16] 17.2 µM | Potency [18] 68.6 µM
inactive: Potency [8] | Potency [9] | Potency [15] | outcome [12]

CSc1ccc(O)cc1C
inactive: Potency [1] | Potency [3] | Potency [4] | Potency [13] | Potency [8] | Potency [9] | Potency [15] | Potency [16]
active: Potency [10] 43.3 µM | Potency [14] 27.3 µM | Potency [11] 13.7 µM | Potency [17] 54.5 µM

CCCOC(=O)c1ccc(O)cc1
active: Potency [1] 21.9 µM | Potency [11] 2.43 µM
inactive: Potency [3] | Potency [19] | Potency [4] | Potency [5] | Potency [13] | Potency [7] | Potency [20] | Potency [9] | Potency [10] | Potency [14] | Potency [15] | Potency [16]
